From ChEMBL document CHEMBL1157539, “Thousands of chemical starting points for antimalarial lead identification” (Nature, 2010) come the findings set out here.

For this assay, the system named is HepG2. The assay can be described thus: GSK_TCMDC: Percent inhibition of human HepG2 cell line. Test compounds present at 10uM. In kind it is functional.
What is called Inhibition is the relative decrease from the control value, in per cent. A high value points to a strong effect. For `Cc1cc(C2CCN(CCCCNC(=O)c3ccc(NC(=O)c4ccc(Cl)cc4)cc3)CC2)c(C)cc1OCc1ccccn1.Cl`, the Inhibition is on record as 18%.

On to `O=C(/C=C/c1ccc(Cl)c(Cl)c1)NCCCCCN1CCC(NC(=O)c2ccc3ccccc3c2)CC1`, for which the Inhibition amounted to 8%.

`Cn1cnc2c(Nc3ccncc3)nc(-c3ccc(OC(F)(F)F)cc3)nc21.O=C(O)C(F)(F)F` had an Inhibition of 28%.

The compound `COc1ccc(C2C(C(=O)Nc3cc(OC)c(OC)c(OC)c3)c3cc(OC)c(OC)cc3C(=O)N2C)cc1` (stereo not given) returned an Inhibition of 9%.

`Cc1cc(F)ccc1-c1nc(NCC(O)CNCCc2ccccc2)nc2c1ccc(=O)n2-c1c(F)cccc1F.O=C(O)C(F)(F)F` (stereo not given): the Inhibition is on record as 25%.

`Cc1cccc2nc(-c3ccc(-c4ccc(NC(=O)Nc5cccc(C#N)c5)cc4)s3)[nH]c12`: the Inhibition stood at 33%.

In turn, `CS(=O)(=O)CCNCc1ccc(-c2ccc3c(Nc4ccc(Oc5ccccn5)cc4)ccnc3c2)o1` displayed an Inhibition of 0%.

Turning to `C1=CN(Cc2ccccc2)C=CC1=C1C=Nc2ccccc21`, the Inhibition is on record as 8%.

Compound `CCCCc1cc(NCC)nc(Nc2ccc(F)cc2)n1` registered an Inhibition of 33%.

Consider `CCCC(C)Nc1nc(C)cc(N[C@@H](CC(C)C)C(=O)NC2CCCC2)n1.O=C(O)C(F)(F)F` (stereo not given in full), for which the Inhibition is on record as 6%.

In turn, `CN1CCN(Cc2ccc(-c3ccc4c(Nc5ccc(Oc6ccccn6)cc5)ccnc4c3)o2)CC1` showed an Inhibition of 13%.

For the compound `COc1ccccc1C1CCN(C2CCC(NC(=O)/C=C/c3cc(F)cc(F)c3)CC2)CC1` (stereo not given), the Inhibition was 45%.

`CCCCCCCN1CC[C@@H](CCCc2ccnc3ccc(OCCC4CCNCC4)cc23)[C@@H](CC)C1.Cl`: the Inhibition was 94%.

With `COc1ccc2nc3cc(Cl)ccc3c(NCCO)c2c1.Cl`, the Inhibition is recorded as 12%.

`Cn1c(N)c(N=O)c(=O)[nH]c1=O` came in with an Inhibition of 58%.

`COc1ccc(CCC(C)N2CC(N)C(c3cn(C)c4cnccc34)C2)cc1.Cl` (stereo not given) yielded an Inhibition of 5%.

Regarding `O=C(Nc1cccc(-c2ccc(-c3nc4ccccc4[nH]3)cc2)c1)c1csnn1`, the Inhibition is recorded as 31%.

In the case of `CC(C)NCc1ccc(-c2cccc(CN3CCC(c4ccccc4)CC3)c2)c(C(=O)NCC2CCCCC2)c1.O=C(O)C(F)(F)F`, the Inhibition was found to be 42%.

Compound `COc1ccc(CNCCc2cccs2)cc1-c1ccc(S(=O)(=O)NCCN2CCCC2)cc1.O=C(O)C(F)(F)F` had an Inhibition of 30%.

In the case of `Br.Cc1cc(C)c(CON2C(=N)N=C(N)NC2(C)C)cc1C`, the Inhibition amounted to 65%.

`COc1cccc(OC2CCN(C(=O)c3ccc(-c4ccc(N5CCCC5=O)cc4C)cc3)CC2)c1` gave an Inhibition of 42%.

Regarding `COc1ccc2nccc([C@@H](O)CN3CCC(NCCOc4cccc(F)c4F)CC3)c2c1.O=C(O)C(=O)O`, the Inhibition was 9%.

With `CN1CC(c2ccccc2)c2cc(O)c(CN3CCCCC3)cc2CC1Cc1ccccc1.Cl` (stereo not given), the Inhibition turned out to be 0%.

Take `Br.CCCC1N=C(N)N=C(N)N1c1ccc(CC)cc1` (stereo not given): the Inhibition is on record as 11%.

In turn, `COc1ccc(CNCc2cccc(-c3ccc(-c4nc5cccc(C)c5[nH]4)cc3)c2)cc1.O=C(O)C(F)(F)F` showed an Inhibition of 23%.

For `Cc1cc(OCC(=O)Nc2ccc(-c3nc4ccccc4[nH]3)cc2)cc(C)c1Cl`, the Inhibition was determined as 5%.

`FC(F)(F)c1ccc2[nH]c(-c3cccc(-c4cccc(CNCCc5ccncc5)c4)c3)nc2c1.O=C(O)C(F)(F)F` yielded an Inhibition of 31%.

In turn, `CC(=O)C1=NN(c2ccc(C)cc2)C(c2cccs2)N1c1ccccc1` (stereo not given) returned an Inhibition of 0%.

The compound `COC(=O)c1cccc(CNCc2ccc(-c3ccc(-c4nc5ccccc5[nH]4)s3)cc2)c1.O=C(O)C(F)(F)F` gave an Inhibition of 20%.

Compound `O=C(NCCN1CCCC1)c1cccc(Nc2nccc(Nc3ccc(Oc4ccccc4)cc3)n2)c1` registered an Inhibition of 33%.

The compound `COc1cc(NCC(O)CNc2cc(OC)c3ccccc3n2)nc2ccccc12` displayed an Inhibition of 42%.

As for `CCCN(CCC)CCCNc1ccc(C(=O)Nc2ccc(OCC)cc2)cc1[N+](=O)[O-]`, the Inhibition is 7%.

On to `COc1ccc(O)c(C(=O)NCCc2ccc(OC)c(-c3ccc(C(C)(C)C)cc3)c2)c1`, for which the Inhibition is on record as 11%.

In turn, `CN(C)CCN(C)Cc1ccc(-c2ccc(NC(=O)c3ccc(Cl)cc3)cc2)cc1.O=C(O)C(F)(F)F` gave an Inhibition of 51%.

For `O=c1cc(NCCC(CNCc2ccc(Br)o2)NCc2cc(Br)cc(Br)c2)[nH]c2ccccc12` (stereo not given), the Inhibition stood at 2%.

In the case of `Cc1ccc2c(=O)cc(CCc3cccc(F)c3F)n(CC(=O)N(Cc3ccc(-c4ccc(C(F)(F)F)cc4)cc3)C3CCN(C(C)C)CC3)c2n1.O=C(O)C(O)C(O)C(=O)O`, the Inhibition came to 58%.

Compound `CC1CN(c2ccc(NC(=O)c3ccc(F)cc3)cc2)CCN1Cc1cccc(F)c1.O=C(O)C(F)(F)F` (stereo not given) displayed an Inhibition of 11%.

In the case of `N#Cc1ccc(N(CCOC(=O)c2ccc(Br)s2)Cc2ccccc2C(F)(F)F)cc1C(F)(F)F`, the Inhibition is reported as 8%.

For `Cc1cccc2nc(-c3cccc(-c4ccc(C(=O)N5CCCCC5C(C)O)cc4)c3)[nH]c12` (stereo not given), the Inhibition amounted to 26%.

On to `O=c1nc2[nH]c3ccccc3n2c(=O)[nH]1`, for which the Inhibition amounted to 21%.
